{"source": "PubChem BioAssay AID588342", "about": "(National Center for Advancing Translational Sciences (NCATS), 2011)", "note": "In all, about 360,000 compounds went through this assay and about 25,000 (6.9%) were called active. Not shown: some 9% with an inconclusive outcome. The full list was thinned out, with actives kept by preference. A number with no mark means an inactive call. Calls follow the shape of the dose curve; as a rule, active = well fitted inhibition curve with a large enough effect; inconclusive = small, poorly fitted or top-dose-only effect; inactive = flat fitted curve, though single readings scatter.", "data": [{"biological_target": "Luciferin 4-monooxygenase (Photinus pyralis) (UniProt P08659)", "sequence (P08659 whole entry, looked up)": "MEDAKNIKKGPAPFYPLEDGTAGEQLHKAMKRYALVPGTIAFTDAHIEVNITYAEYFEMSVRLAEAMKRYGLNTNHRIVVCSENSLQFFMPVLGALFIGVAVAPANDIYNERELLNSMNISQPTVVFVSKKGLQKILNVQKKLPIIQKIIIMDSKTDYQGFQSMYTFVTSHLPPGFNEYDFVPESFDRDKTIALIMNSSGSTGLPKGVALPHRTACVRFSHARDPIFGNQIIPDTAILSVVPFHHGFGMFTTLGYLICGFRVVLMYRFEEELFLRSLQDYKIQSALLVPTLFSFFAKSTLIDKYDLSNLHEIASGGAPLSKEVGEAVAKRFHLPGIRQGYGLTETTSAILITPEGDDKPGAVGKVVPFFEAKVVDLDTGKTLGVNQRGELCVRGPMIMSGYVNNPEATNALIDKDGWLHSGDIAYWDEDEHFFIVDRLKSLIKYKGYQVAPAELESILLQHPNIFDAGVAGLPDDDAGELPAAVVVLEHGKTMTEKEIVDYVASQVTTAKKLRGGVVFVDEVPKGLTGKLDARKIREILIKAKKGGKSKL", "assay": "qHTS profiling assay for firefly luciferase inhibitor/activator using purifed enzyme and Km concentrations of substrates (counterscreen for miR-21 project); also: nearly all actives have a fitted effect of over 55% in size;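 as to activity change, negative = inhibition: plate controls were vehicle for no effect and reference inhibitor for full effect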", "conditions": "purified FLuc, luminescence inhibition; series mostly up to 57.5 µM; activity change, negative = inhibition: at the top concentration", "excerpt": "MLPCN Grant: 1 R21 NS059478-01 (miR-21 grant) Assay Provider: NCGC NCGC Assay Overview: Firefly (Photinus pyralis) luciferase is one of the most commonly used transcriptional reporters for a number of reasons. It is considered one of the more dynamically responsive reporters -that is, responsive to changes in reporter transcription - as it requires no post-translational modifications and is enzymatically active directly after protein synthesis (Wood, 1998). Additionally, the half-life of the luciferase protein is short relative to other reporter-gene products (Wood, 1995). Whereas reporters with long half-lives potentially allow for increased signal due to accumulation of reporter-gene product, once accumulated in the cell, dynamic changes in reporter-gene expression may be difficult to detect(Fan and Wood, 2007; Almond et al., 2004). It has been shown that wild-type P. pyralis luciferase has a half-life of approximately […] hours in mammalian cells (Thompson et al., 1991). Firefly luciferase reporter-gene assays are also generally considered one of the most sensitive assay types (Wood, 1995; Wood, 1998). Although light produced in a bioluminescence reaction is of lower intensity than that produced during fluorescence emission, this is offset by little to no background light inherent to luminescent assays. Thus the luciferase reporter can be expressed at much lower levels than fluorescent proteins while still providing robust signal. # However, it was initially observed, in 1991, by Thompson et al., that compounds that resemble the substrates of firefly luciferase (FLuc) can act as competitive inhibitors of the enzyme, and that these compounds, upon interaction with luciferase in the cell, can actually stabilize the protein and increase its half-life. Accumulated intracellular FLuc protein can be measured as an increase in luminescence signal, upon addition of detection reagents (which contain high concentrations of FLuc substrates) commonly used in high-throughput screening. In cell-based reporter gene assays that use FLuc as the reporter gene to quantitate the potential influence of a given compound against the target biology, this apparent increase in luminescence can mistakenly be interpreted as identification of a compound that is active against the target of interest. This is the case for the miR-21 FLuc reporter gene assay used to identify inhibitors of the miR-21 pathway (PubChem AID 2289) - compounds of interest will inhibit miR-21 biogenesis/expression or activity, and are identified by causing an increase in luminescence, due to increased FLuc translation. However, FLuc inhibitory compounds that stabilize the FLuc protein will give an identical read-out, making it difficult to distinguish compounds that are active against the target from those active against FLuc. Previous profiling work to determine the prevalence of compounds that affect FLuc enzymatic activity (PubChem AID 411) identified that ~3% of the MLSMR library (then at ~72K) inhibited FLuc. […] Since the MLSMR had grown to ~350K compounds, and since it was expected that a significant percentage of compounds found active in the miR-21 FLuc assay would be FLuc inhibitors, the library was screened for activity against FLuc using a biochemical assay of purified FLuc and KM concentrations of FLuc substrates (D-luciferin and ATP).\nNCGC Assay Protocol Summary: Reagents: 50mM Tris acetate, pH 7.5; 10mM Mg acetate; 10uM D-luciferin (Sigma #L9504); 10uM ATP; 0.01% Tween-20; 0.05% BSA; 10nM P. pyralis luciferase (Sigma #L9506) Control compounds used were two known firefly luciferase inhibitors (compounds (2) and (5) in Auld et al., 2010), and DMSO. […]", "values": [{"smiles": "OC1CCCN(c2ncnc3c2nnn3Cc2c(F)cccc2Cl)C1", "note": "(stereo unspecified)", "activity change, negative = inhibition": "-13.1% (inactive)"}, {"smiles": "CCOC(=O)c1cn(CC)c2cc(F)c(F)cc2c1=O", "activity change, negative = inhibition": "5.04% (inactive)"}, {"smiles": "COc1ccccc1C(=O)NCCC(=O)NC1=NCCS1", "activity change, negative = inhibition": "0.0399% (inactive)"}, {"smiles": "CCOC(=O)c1c(-c2ccc(-c3ccccc3)cc2)csc1NC(=O)CCC(=O)O", "activity change, negative = inhibition": "0.422% (inactive)"}, {"smiles": "COc1cc(/C=N\\NC(=O)c2nonc2N)c(OC)cc1Br", "activity change, negative = inhibition": "-2.25% (inactive)"}, {"smiles": "Cc1sc(C2C(C#N)=C(N)N(c3cccc(Cl)c3)C3=C2C(=O)CCC3)cc1CN1CCOCC1", "note": "(stereo unspecified)", "activity change, negative = inhibition": "0.0548% (inactive)"}, {"smiles": "c1ccc(-c2csc(N3CCc4ccccc4C3)n2)cc1", "Potency": "12 µM (active)"}, {"smiles": "COc1ccccc1CCNC(=O)C1CCN(C(=O)/C=C/c2ccccc2)CC1", "Potency": "21.3 µM (active)"}, {"smiles": "CC(OC(=O)CNC(=O)c1cccc(F)c1)C(=O)NC1CCCCC1C", "note": "(stereo unspecified)", "activity change, negative = inhibition": "-0.117% (inactive)"}, {"smiles": "CCCc1cc(C(=O)Nc2ccc(Cl)cn2)cs1", "Potency": "0.478 µM (active)"}, {"smiles": "COc1cccc(NC(=O)CS(=O)(=O)c2cn(CC(=O)N3CCOCC3)c3ccccc23)c1", "activity change, negative = inhibition": "-3.28% (inactive)"}, {"smiles": "C=CCn1c(C)cc(C(=O)CN2C(=O)c3ccccc3C2=O)c1C", "Potency": "1.51 µM (active)"}, {"smiles": "CN(C)c1nc(N)nc(Cn2nnc(-c3ccc(C(F)(F)F)cc3)n2)n1", "activity change, negative = inhibition": "-0.922% (inactive)"}, {"smiles": "CC(C)(C)OC(=O)N1CCC(c2c(C(=O)NCc3ccccn3)cnn2-c2ccc(F)cc2)CC1", "activity change, negative = inhibition": "0.137% (inactive)"}, {"smiles": "CCn1cc(C(=O)NCc2ccc(C)cc2)c(=O)c2cc(S(=O)(=O)N3CCc4ccccc4C3)ccc21", "activity change, negative = inhibition": "-5.12% (inactive)"}, {"smiles": "CN1CCN(c2oc(-c3ccc(COc4ccc(Cl)cc4)o3)nc2C#N)CC1", "activity change, negative = inhibition": "-1.14% (inactive)"}, {"smiles": "COC(=O)c1sc2ncccc2c1-n1c(C)ccc1C", "activity change, negative = inhibition": "-2.23% (inactive)"}, {"smiles": "O=C(Cn1c(COc2ccccc2)nc2ccccc21)Nc1cc(Cl)c(Cl)cc1Cl", "activity change, negative = inhibition": "0.398% (inactive)"}, {"smiles": "CCCCN(CCCNC(=O)c1cc(Nc2ccccc2OC)nc2ccccc12)c1ccccc1", "activity change, negative = inhibition": "-5.87% (inactive)"}, {"smiles": "CSc1ccc(/C=C/C(=O)NC23CC4CC(CC(C4)C2)C3)cc1", "Potency": "13.5 µM (active)"}, {"smiles": "CCOC(=O)c1c(N)n(-c2cccc(C)c2C)c2nc3ccccc3nc12", "activity change, negative = inhibition": "-3.45% (inactive)"}, {"smiles": "O=S(=O)(c1ccc(C2CCCCC2)cc1)N1CCN(c2ccc(Cl)c(Cl)c2)CC1", "activity change, negative = inhibition": "-0.965% (inactive)"}, {"smiles": "CCc1cnc2c(c1SCC(=O)N1CCC(C)CC1)c(=O)n(C)c(=O)n2C", "activity change, negative = inhibition": "0.686% (inactive)"}, {"smiles": "O=C(COC(=O)C1CCCCC1)Nc1ccc([N+](=O)[O-])cc1", "Potency": "16.9 µM (active)"}, {"smiles": "COc1cn(CC(=O)Nc2cccc(C)c2C)c(CN2CCCCC2)cc1=O", "activity change, negative = inhibition": "0.302% (inactive)"}, {"smiles": "Cc1cccc(C2=N/C(=C/c3cccs3)C(=O)O2)c1", "Potency": "2.69 µM (active)"}, {"smiles": "Cc1noc(C)c1CCC(=O)O", "activity change, negative = inhibition": "-1.99% (inactive)"}, {"smiles": "Cc1cc(C)cc(NC(=O)NC2CCCCCCC2)c1", "Potency": "10.7 µM (active)"}, {"smiles": "COc1cc(F)c(C2=CC(=O)CC(C)(C)C2)cc1F", "activity change, negative = inhibition": "-3.48% (inactive)"}, {"smiles": "COc1ccccc1-c1nnc(SCC(=O)N2CC(C)CC(C)C2)o1", "note": "(stereo unspecified)", "activity change, negative = inhibition": "-6.65% (inactive)"}, {"smiles": "Cc1ccc(C(=O)COC(=O)CCN2C(=O)C3C4CC(C(Br)C4Br)C3C2=O)cc1", "note": "(stereo unspecified)", "activity change, negative = inhibition": "1.77% (inactive)"}, {"smiles": "O=C(OCC#CCSc1nnc(-c2ccncc2)o1)c1sc2ccccc2c1Cl", "activity change, negative = inhibition": "-11.9% (inactive)"}, {"smiles": "O=S(=O)(NCc1ccccc1Br)c1ccccc1Br", "activity change, negative = inhibition": "-13.2% (inactive)"}, {"smiles": "CCC1C=C(c2ccccc2)C=CN=C1N(CC)CC", "note": "(stereo unspecified)", "activity change, negative = inhibition": "0.24% (inactive)"}, {"smiles": "Cc1cc(C)cc(NS(=O)(=O)c2cc3c(cc2C)NC(=O)CO3)c1", "activity change, negative = inhibition": "-0.815% (inactive)"}, {"smiles": "Cc1cccc(CSc2nc3ccncc3n2CC(=O)N(C)C2CCCCC2)c1", "activity change, negative = inhibition": "-10.8% (inactive)"}, {"smiles": "Cc1cc(C)cc(NC(=O)Cc2csc(C)n2)c1", "activity change, negative = inhibition": "-10.2% (inactive)"}, {"smiles": "Cc1oc(C)c2c(=O)cc(-c3ccc4c(c3)OCO4)cc(OC(=O)c3ccc(Cl)cc3)c12", "activity change, negative = inhibition": "-12.7% (inactive)"}, {"smiles": "O=c1[nH]c2cc(Br)ccc2n2cccc12", "activity change, negative = inhibition": "5.01% (inactive)"}, {"smiles": "COc1ccc(Cl)cc1C(=O)OCC(=O)NCc1cccs1", "activity change, negative = inhibition": "-0.894% (inactive)"}, {"smiles": "CC(=O)c1sc(N)nc1C", "activity change, negative = inhibition": "2.76% (inactive)"}, {"smiles": "Cc1ccccc1OCc1nnc(SCC(=O)N2c3ccccc3Sc3ccc(Cl)cc32)o1", "activity change, negative = inhibition": "2.4% (inactive)"}, {"smiles": "N#CCc1ccc(OC(=O)c2cccnc2)cc1", "activity change, negative = inhibition": "0.653% (inactive)"}, {"smiles": "CC(=O)Nc1ccc(-c2nc3ccccc3o2)cc1", "Potency": "3.01 µM (active)"}, {"smiles": "CC1(C)N=C(SCc2ccccc2Cl)c2ccccc2N1", "activity change, negative = inhibition": "-13.1% (inactive)"}, {"smiles": "CC(=O)Nc1cccc(Nc2nc(-c3cccs3)nc3ccccc23)c1", "Potency": "23.9 µM (active)"}, {"smiles": "CC(=O)Nc1ccc(NC(=O)C2CCCN(S(=O)(=O)c3ccc4c(c3)CCCC(=O)N4)C2)cc1", "note": "(stereo unspecified)", "activity change, negative = inhibition": "3.09% (inactive)"}, {"smiles": "COc1ccc(NS(=O)(=O)c2cccc3nsnc23)cc1Cl", "activity change, negative = inhibition": "4.27% (inactive)"}, {"smiles": "COc1ccc(-n2ccnc(NCCc3ccc(Cl)cc3)c2=O)cc1OC", "activity change, negative = inhibition": "-9.74% (inactive)"}, {"smiles": "CNC(=O)c1ccc(-c2nc(CN3CCc4ccccc43)c(C)o2)cc1", "activity change, negative = inhibition": "-0.293% (inactive)"}, {"smiles": "CSc1nc(-c2ccc(F)cc2)nc2c1Cc1c(CO)cnc(C)c1O2", "activity change, negative = inhibition": "-7.58% (inactive)"}]}]}
